# Bioassay records deposited in PubChem BioAssay by several laboratories.
# PostGolgi yeast = phenotypic screen on post-Golgi transport, primary screen; inhibition, % at 10 µM; post-Golgi transport phenotypic cell assay; hit rate 0.9% among 98,000; AID 739, 2007;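 note: yeast cells grown in 1536-well plates; yeast grown about 18 h at 30C before absorbance read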
# PostGolgi ctrl = growth inhibition of yeast control strain, primary screen, counter-screen for post-Golgi transport modulator project | inhibition, % at 10 µM | AID 738, 2007 | efflux-deficient yeast background strain, growth absorbance A615, 16 h | hit rate 5% among 98,000
# S1P2 antag = human S1P2 receptor antagonists, primary screen, cell-based; cell-based S1P2 antagonist assay, inhibition at 5 uM; inhibition, % at 5 µM; hit rate 0.21% among 97,000; in the data active = inhibition above about 45%;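 note: CRE beta-lactamase reporter cells expressing human S1P2 stimulated with S1P; 0% = agonist at EC80 alone and 100% = agonist plus reference antagonist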
# GALR2 blocker = GALR2 antagonists in receptor-expressing cells, primary screen; Galanin receptor type 2 (Homo sapiens), O43603; hit rate 0.39% among 140,000; inhibition, % at 4 µM; antagonist mode; in the data active = inhibition above about 27%;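 note: cells stimulated with galanin 1-16 at roughly its EC80; 0% = agonist challenge control and 100% = basal control without agonist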
# Target sequence (O43603 whole entry, looked up): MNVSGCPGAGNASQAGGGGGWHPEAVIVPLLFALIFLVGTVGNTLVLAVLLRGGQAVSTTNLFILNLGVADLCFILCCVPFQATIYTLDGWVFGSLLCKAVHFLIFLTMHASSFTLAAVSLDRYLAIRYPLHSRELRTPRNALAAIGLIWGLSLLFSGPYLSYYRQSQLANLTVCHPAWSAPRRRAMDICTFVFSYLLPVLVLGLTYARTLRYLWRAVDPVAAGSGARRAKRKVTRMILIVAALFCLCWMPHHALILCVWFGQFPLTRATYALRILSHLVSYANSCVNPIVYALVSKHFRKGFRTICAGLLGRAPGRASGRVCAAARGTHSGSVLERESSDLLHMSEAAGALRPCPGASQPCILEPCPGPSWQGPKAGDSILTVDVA
# S1P2 ag = S1P2 receptor agonists, primary screen, cell-based. Sphingosine 1-phosphate receptor 2 (Homo sapiens), O95136. activation, % at 4.5 µM. hit rate 0.46% among 97,000. S1P2-expressing cell line, agonist reporter read-out; in the data active = activation above about 16%;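 note: 0% = vehicle low control and 100% = maximal reference agonist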
# GALR2 ag = GALR2 receptor agonists, primary screen, cell-based | Galanin receptor type 2 (Homo sapiens), O43603 | activation, % (test concentration not listed) | GALR2-expressing cells, agonist activation read-out | hit rate 0.48% among 140,000; in the data active = activation above about 5%, passing the limit was not always enough;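 note: 0% = vehicle buffer wells and 100% = reference agonist at full effect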
# * marks the source's active call; other numbers are inactive results; / = not tested or not shown. Only a selection was taken, and hits are over-represented in it overall. Cut-off read from the data, not from the text of the source, unless noted: active = inhibition above about 30%; inactive = the rest.
SMILES,PostGolgi yeast,PostGolgi ctrl,S1P2 antag,GALR2 blocker,S1P2 ag,GALR2 ag
O=C(Nc1nc(-c2ccccc2)c(-c2ccccc2)o1)c1ccc(F)cc1,98.1*,84.6*,13.3,0.1,-3.6,-1.9
CC(C)OC(=O)c1cccnc1SCc1cc(=O)n2ccccc2n1,30.1*,29.8,-4.7,3.9,-4.8,-3.3
CC(CCc1ccccc1)NC(=O)COc1ccc(S(=O)(=O)N2CCOCC2)cc1[N+](=O)[O-] (configuration not stated),/,/,/,-8.9,/,-0.6
Cc1ccc(C)c(N2CCN(c3ccc(N4C(=O)COCC4=O)cc3[N+](=O)[O-])CC2)c1,/,/,/,8.4,/,-1.3
COc1ccc(N(CC(=O)NCc2cccs2)S(=O)(=O)c2c(C)n[nH]c2C)cc1,-1.8,0.0,19.1,0.7,-1.2,-1.4
O=C(Nc1nnc(SCc2ccc(F)cc2)s1)C1CC(=O)N(Cc2ccccc2)C1 (configuration not stated),/,/,/,1.2,/,-1.6
O=C1CC(N2CCC(O)(c3ccc(Cl)cc3)CC2)C(=O)N1 (configuration not stated),6.1,1.9,2.4,-5.0,0.6,-0.5
Cc1cc(NC(=O)Cn2c(C)nc3ccccc3c2=O)ccc1Br,-2.6,24.7,-7.5,-11.6,-2.2,-1.1
CCCOc1ccc(OCCN2CCCC(C)C2)cc1 (configuration not stated),/,/,/,4.5,/,-0.6
NS(=O)(=O)c1ccc(N2N=C(c3ccc(Br)cc3)CC2c2ccc(F)cc2)cc1 (configuration not stated),15.8,85.7*,-114.7,-38.1,161.0*,155.9*
Cc1ccccc1NC(=O)C1CCCN(S(=O)(=O)c2cccc3cccnc23)C1 (configuration not stated),-6.0,30.8*,-0.2,6.6,-5.6,-1.9
C/C=C/c1ccc(OCCCCn2cncn2)c(OC)c1,1.8,31.1*,-8.9,-6.5,-3.0,-1.3
COc1cnc(SCc2c(Cl)cccc2Cl)nc1Cl,16.6,34.1*,-15.0,21.4,0.8,-1.5
O=[N+]([O-])c1cccnc1NCCNc1ncc(C(F)(F)F)cc1Cl,5.5,34.7*,-2.4,-6.2,3.8,-2.4
CC1CN(c2cc(-c3ccccc3)c3ccccc3n2)CC(C)O1 (configuration not stated),13.2,25.0,-19.2,-14.1,2.0,-2.6
Cc1nc(SCc2c(F)cccc2Cl)n[nH]1,-7.3,2.8,-9.8,-5.9,-2.2,-3.4
CSc1nc(-c2ccccc2)nc(N2CCCC2)c1C(C)=O,-6.8,39.1*,-7.0,-5.8,-1.9,-4.0
N#Cc1cc2sc3nnc(-c4ccncc4)n3c2cc1C#N,6.5,36.7*,/,8.0,/,-0.4
Nc1c(C(=O)c2cccs2)oc2ccccc12,-2.7,17.9,-16.7,11.5,-2.5,1.4
Cc1sc(-c2ccncc2)nc1OC(=O)c1ccc(Cl)cc1,-0.3,36.3*,9.0,1.7,-8.6,-0.4
COc1ccc(OC)c(N=c2oc3cc(O)ccc3cc2C(N)=O)c1,13.6,10.4,-2.2,-7.3,4.8,5.3*
CC(C)C(NC(=O)c1ccc(F)cc1)C(=O)OCC(=O)N1CC(=O)Nc2ccccc21 (configuration not stated),/,/,/,10.0,/,-2.8
O=C(c1ccccc1F)N(Cc1ccc2c(c1)OCO2)Cc1cc2cc3c(cc2n2nnnc12)OCO3,-1.3,20.7,30.4,3.1,-2.9,-0.7
Cc1nc2cc3nc(C(F)(F)F)[nH]c3cc2[nH]1,/,/,/,13.7,/,-1.1
CN1CCN(C(=O)c2ccc3c(c2)N(Cc2ccc(Cl)cc2)C(=O)c2ccccc2S3=O)CC1 (configuration not stated),-0.7,2.6,/,2.0,/,-0.1
SMILES,PostGolgi yeast,PostGolgi ctrl,S1P2 antag,GALR2 blocker,S1P2 ag,GALR2 ag
COc1ccc(Oc2ccc(/C=C/C(=O)c3cccc(OC)c3)cc2[N+](=O)[O-])cc1,/,/,/,-4.3,/,-2.4
Cc1sc(NC(=O)c2ccco2)c(CN2CCC(C)CC2)c1C,-0.2,1.4,3.6,3.3,-4.1,-2.7
Cc1ccccc1N(C(=O)Cc1c[nH]c2ccccc12)C(C(=O)NC1CCCCC1)c1ccco1 (configuration not stated),/,/,/,16.9,/,6.1*
CCOC(=O)c1ccc(-n2c(O)c(/C=N/NC(=O)C3COc4ccccc4O3)c3ccccc3c2=O)cc1 (configuration not stated),/,/,/,-7.7,/,0.9
O=C(C1=C(c2ccccc2)C(=O)c2ccccc2C1=O)c1ccccc1,/,/,/,6.7,/,0.3
Cc1ccc2[nH]c3c(c2c1)CCc1cn[nH]c1-3,-2.5,63.0*,-8.4,-0.7,-5.0,1.3
Cc1nc(-c2cccc(NS(=O)(=O)c3cccc4ccccc34)c2)cs1,-3.7,62.5*,8.1,4.3,-3.6,-2.2
CCOC(=O)C1C(=O)C=C(c2ccc([N+](=O)[O-])cc2)CC1c1ccccc1 (configuration not stated),23.1,38.0*,-8.2,0.0,-6.8,-0.5
CC(=O)c1ccc(NC(=O)C(C)OC(=O)c2ccc(NS(=O)(=O)c3ccc(F)c(F)c3)cc2)cc1 (configuration not stated),/,/,/,5.5,/,-0.5
Cc1ccc(Sc2nc3c(c(=O)[nH]c(=O)n3C)n2CCc2ccccc2)cc1,-15.3,35.2*,9.6,1.3,-6.2,-2.5
Cc1cc(C(=O)CN2C(=O)NC3(CCCc4ccccc43)C2=O)c(C)n1Cc1ccccc1 (configuration not stated),-7.5,12.2,-22.4,-0.1,8.7,-0.9
CC(C)OCCCNC(=O)c1c(N)n(/N=C/c2cccs2)c2nc3ccccc3nc12,-4.1,2.9,-27.5,-18.1,18.0*,3.0
Cc1cccc(C)c1-n1nnnc1C1(Nc2ccccc2)CCCCC1,3.6,44.4*,-24.8,-10.0,1.3,1.0
N#CC1=C(N)N(c2ccccc2)C(=O)C1,3.2,19.4,3.0,-0.1,-5.0,-1.6
O=C(NC1CCN(Cc2ccccc2)CC1)C1COc2ccccc2O1 (configuration not stated),69.8*,14.1,18.9,-1.8,-7.5,-0.7
C=CCn1c(COc2ccccc2F)nnc1SCCN1C(=O)c2ccccc2C1=O,/,/,/,-3.4,/,-0.6
CCOC(=O)C1=C(c2ccccc2)O/C(=C(/C#N)C(F)(F)F)S1,3.3,39.1*,-7.5,12.7,1.2,1.3
O=C(OCC(=O)c1ccccc1Cl)c1cnccn1,/,/,/,-5.2,/,0.0
O=C(CCCOc1ccccc1)NC1CCCc2ccccc21 (configuration not stated),/,/,/,1.9,/,0.5
O=C(Cc1ccc(S(=O)(=O)N2CCCCC2)s1)Nc1cccc2ccccc12,/,/,/,6.5,/,-1.0
Cc1ccccc1NC(=O)/C(=C/c1ccccc1)c1ccccc1,-2.9,31.4*,11.5,-3.3,-2.0,0.0
CCCCS(=O)CC(COc1ccc(Cl)cc1)OC(=O)c1ccccc1 (configuration not stated),-4.5,42.0*,8.5,7.3,-3.3,-0.4
Clc1ccccc1-c1nc2nc3ccccc3nc2n1-c1ccc2c(c1)OCO2,/,/,/,-9.9,/,1.3
